A selection: hits, their analogues and other compounds. The true share with any hit is near 2.9%.
PG9 Ab binder – small molecules binding HIV-1 gp120 antibody PG9. TR-FRET gp120-PG9 antibody binding. inhibition, % at 6.7 µM. hit rate 0.43% among 360,000. AID 624416; in the data active means inhibition above about 8.5%
SKN-1 block – C. elegans SKN-1 inhibition. C. elegans VP596 Pgst-4::GFP/RFP ratio, acrylamide-induced, 24 h. inhibition, % at 21.8 µM. hit rate 0.49% among 360,000;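 active means interference check ratio from 0.5 to 1.5 plus GFP to RFP signal ratio inhibition reaching or exceeding a fixed threshold, cut at about 30% in these data, passing the limit was not always enough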
EP2 antag – EP2 receptor (human) inhibition; P43116; C6 glioma cells expressing human EP2, cAMP TR-FRET; cells stimulated with saturating PGE2; inhibition, % at 25 µM; hit rate 0.52% among 260,000; AID 1422;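 active means percent inhibition above 40 after rounding to a whole number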;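 further: rat C6 glioma host cells with rolipram phosphodiesterase inhibitor present; the protocol text gives 20 µM as final concentration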
Target sequence (P43116 whole entry, looked up): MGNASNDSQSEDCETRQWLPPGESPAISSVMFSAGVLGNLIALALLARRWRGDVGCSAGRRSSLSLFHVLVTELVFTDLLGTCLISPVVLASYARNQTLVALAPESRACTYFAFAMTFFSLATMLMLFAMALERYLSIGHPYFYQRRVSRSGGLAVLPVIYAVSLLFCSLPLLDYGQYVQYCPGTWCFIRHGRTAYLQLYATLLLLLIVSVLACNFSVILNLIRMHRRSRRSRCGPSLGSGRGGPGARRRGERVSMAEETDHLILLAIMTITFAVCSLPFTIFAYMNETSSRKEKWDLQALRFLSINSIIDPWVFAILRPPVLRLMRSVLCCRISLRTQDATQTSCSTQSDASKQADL
NR1D1 modulator – modulates human Rev-erb alpha binding to DNA. P20393. Rev-erbα–FITC-DNA binding, fluorescence polarization, 90 min. activity, % at 10 µM. hit rate 0.79% among 370,000;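 active means activity above about 14%, limit read from the data; passing the limit was not always enough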;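 further: 0% = DMSO wells with 35 nM protein and 100% = DMSO wells with 750 nM protein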
RAM network inh – yeast RAM network inhibition. hit rate 1.8% among 190,000. AID 868. S. cerevisiae dse1pr::URA3 reporter, 5-FOA growth OD615, 2 d; analog-sensitive cbk1-as2 kinase mutant strain. inhibition, % at 50 µM;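 active means inhibition above a set limit, 3 SD over mean compound inhibition, cut at about 8.4% in these data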;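 further: 0% = DMSO-only wells with no growth and 100% = 10 µM 1-NA-PP1 full growth; inhibition rescues growth on 5-FOA so higher OD means more RAM inhibition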
EP2 mod – modulates human prostaglandin E2 receptor EP2 signaling; P43116; EP2-expressing cells, cAMP HTRF FRET, PGE2 co-stimulation; induction, % at 25 µM; hit rate 0.83% among 260,000; AID 940;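 active means compounds whose cAMP rise, as percent of the full-agonist control response, exceeds 60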;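 further: rat C6 glioma line stably carrying human EP2 under a CMV promoter; the protocol text gives 20 µM as final concentration; 100% = response of wells given 1 µM PGE2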
EP2 cAMP induct – human EP2 receptor cAMP induction, negative in counter-screens; shares compounds with EP2 mod; C6 glioma EP2 cells, cAMP HTRF induction; plus low (about EC15) PGE2 agonist; calls only at 20 µM (by protocol); hit rate 47% among 1,300; AID 1080;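 active means cAMP induction above 50% in the main assay while under 30% in all four parallel counter assays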;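 further: rat C6 glioma cells stably expressing human EP2 receptor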
Starred values were filed as active, the others as inactive; i = inactive; . = no result given; + = active, no number.

SMILES | PG9 Ab binder | SKN-1 block | EP2 antag | NR1D1 modulator | RAM network inh | EP2 mod | EP2 cAMP induct
Cc1ccc(Cl)cc1NC(=S)N(Cc1ccco1)C(C)c1cccs1 (stereo not drawn) | 1.2 | -9.0 | 4.9 | 0.1 | 8.1 | 63.2* | i
Cc1cccc(OCC(=O)Nc2ccccc2-c2ccccc2)c1 | -0.9 | 5.1 | 5.7 | 0.6 | 5.4 | 70.7* | +
Cc1ccc(NC(=O)c2sc3nc(C)nc(N4CCN(c5ccccn5)CC4)c3c2C)c(C)c1 | -2.5 | -6.2 | 3.7 | 7.8 | -0.1 | -7.5 | .
CCOC(=O)c1ccccc1NC(=O)COc1ccccc1 | -2.3 | -3.2 | 8.0 | 1.6 | 1.3 | 79.3* | i
Cc1ccnc(SCC(=O)Nc2ccccc2F)n1 | . | . | 14.4 | . | . | -17.8 | .
CCOC(=O)c1c(N)sc2c1CCC(CC)C2 (stereo not drawn) | -0.9 | -5.8 | 11.1 | -1.8 | -0.6 | 65.7* | i
CCCn1c2ccccc2c2nc3ccccc3nc21 | 0.0 | 27.5 | 20.4 | 5.5 | 3.1 | 77.8* | +
O=C(OCC(=O)N1N=C(c2ccc(Cl)cc2)CC1c1ccco1)c1ccco1 (stereo not drawn) | -1.3 | 5.8 | 6.2 | 3.1 | 2.7 | 68.5* | i
COC(=O)c1c(NC(=O)C2CC2)sc2c1CCCC2 | -0.2 | 4.7 | 3.5 | 0.7 | 0.1 | 58.9 | i
CN1CCN(c2oc(-c3ccco3)nc2S(=O)(=O)c2ccccc2)CC1 | -3.4 | 7.7 | 15.3 | -0.7 | 0.3 | -3.0 | .
CCOC(=O)C1CCN(C(c2cc3cc(C)ccc3[nH]c2=O)c2nnnn2CCOC)CC1 (stereo not drawn) | . | . | 13.6 | . | . | -55.1 | .
Cn1c(SCC(=O)Nc2cccc(C(=O)O)c2)nnc1-c1cc2cc(Br)ccc2o1 | -1.1 | -7.8 | 3.6 | -0.2 | 3.0 | -0.8 | .
O=C(CSc1ncnc2ccccc12)Nc1ccc2c(c1)OCCO2 | 0.3 | 5.6 | 11.1 | 1.4 | 1.4 | -22.1 | .
C=C(C)Cn1c(C)cc(C)c(S(=O)(=O)c2ccc(C)cc2)c1=O | 0.2 | 5.3 | 6.2 | 4.5 | 0.6 | 86.6* | +
O=C(COC(=O)c1ccccc1)Nc1ccc2c(c1)OCO2 | . | . | 9.2 | . | . | -19.7 | .
Cc1ccc2cc(CN(C3CCCCC3)C(c3nnnn3C3CCCCC3)C(C)C)c(=O)[nH]c2c1 (stereo not drawn) | . | . | 9.7 | . | . | -74.5 | .
COCCCn1c(SCC(=O)Nc2cccc(C)c2C)nnc1-c1ccncc1 | . | . | 5.2 | . | . | -35.3 | .
CC(C)[C@@H](Cn1nnc2ccccc21)NC(=O)c1ccn(C)n1 | . | . | 3.7 | . | . | -0.2 | .
CN1C(=O)/C(=c2\s/c(=C3\Sc4ccccc4N3C)c(=O)n2Cc2ccccc2)SC1=S | . | . | 6.3 | . | . | 21.2 | .
COc1ccc(OC)c(-c2cnc(OC(C)(C)C)nc2OC(C)(C)C)c1 | 3.0 | 5.6 | 7.8 | -0.2 | 0.3 | 69.8* | i
CCOC(=O)C1(C)/C(=N/Nc2cccc(Cl)c2)C(=O)C(=O)N1c1ccccc1 (stereo not drawn) | -2.0 | 20.6 | 6.8 | 3.2 | 4.7 | -5.5 | .
Cc1cc(N)c2cc(NC(=O)Nc3ccc4nc(C)cc(N)c4c3)ccc2n1 | . | . | 48.7* | . | . | 61.5* | i
CN(CC(=O)Nc1ccccc1Oc1ccccc1)Cc1ccccc1F | 2.4 | 8.7 | 4.1 | 18.4 | 0.9 | 66.8* | +
CCOC(=O)c1sc2nc3c(SCC(=O)O)cc(C(=O)c4cc(F)ccc4O)cn3c(=O)c2c1C | -1.0 | -11.2 | 5.5 | -9.7 | 6.4 | 76.5* | +
COc1cc(C(=O)Nc2ccccc2-c2nnn(CC(N)=O)n2)cc(OC)c1OC | 1.2 | 9.4 | 11.6 | 3.3 | 3.1 | -11.2 | .
SMILES | PG9 Ab binder | SKN-1 block | EP2 antag | NR1D1 modulator | RAM network inh | EP2 mod | EP2 cAMP induct
Cc1cc(CC(C)C)n(-c2nc3ccccc3c(=O)n2OCC(=O)N(C)C)n1 | 1.6 | 9.6 | 5.1 | -2.0 | -0.4 | -15.9 | .
CCN1C(c2ccccc2)C(C)C(=O)C(C)C1c1ccccc1 (stereo not drawn) | 0.4 | 1.2 | 14.6 | 10.9 | 0.0 | 71.1* | +
O=C(/C=C/c1cccc([N+](=O)[O-])c1)NCc1ccccc1 | -1.4 | 4.3 | 13.0 | -7.0 | 2.4 | -64.8 | .
O=C1/C(=C/c2ccc(O)cc2)SC(=S)N1CC1CCCO1 (stereo not drawn) | -0.1 | -7.4 | 13.0 | 11.7 | . | -10.1 | .
COc1ccc(C(C)=O)cc1COC(=O)c1ccc2c(c1)OCO2 | 0.1 | -9.2 | 9.3 | 20.0 | 7.7 | 33.8 | .
CCn1nnc(NC(=O)COc2ccc(C(C)(C)C)cc2)n1 | . | . | 9.3 | . | . | 10.1 | .
CCn1c2ccc(F)cc2c2nc3ccccc3nc21 | -0.8 | 39.9* | 5.9 | -2.0 | 5.6 | 40.2 | i
O=C(c1cc(-c2ccccn2)nc2ccc(Br)cc12)N1CCc2ccccc2C1 | . | . | . | . | 0.2 | 65.7* | i
Cc1ccccc1-n1c(Cn2c(=O)sc3ccccc32)nnc1SCC(=O)N1CCCC1 | 0.2 | 0.4 | . | -0.8 | 3.5 | 55.5 | i
C=Cn1ncc(CN(Cc2ccccc2)CC2CCCO2)c1C (stereo not drawn) | . | . | 2.5 | . | . | 7.1 | .
CCOC(=O)c1ccccc1NC(=O)C(C)Oc1ccccc1 (stereo not drawn) | 0.2 | 15.4 | 13.9 | 0.2 | -0.2 | 53.8 | +
CC(=O)Nc1ccc(-c2csc(NCc3ccco3)n2)cc1 | -1.0 | 11.2 | 13.1 | 2.7 | 2.4 | -15.3 | .
Nc1nc(N)nc(-c2ccc(Cl)cc2)n1 | -1.2 | 5.8 | 14.4 | -1.4 | -0.1 | -25.7 | .
Cc1ccccc1-n1c(SCC(=O)N2CCCC2)nnc1-c1ccccn1 | -2.0 | -20.8 | 11.1 | -2.0 | 0.0 | 65.9* | i
CC(=O)Nc1ccc(C(=O)N2c3ccccc3N=C(c3ccc4c(c3)OCO4)C2C(=O)NCc2ccccc2)cc1 (stereo not drawn) | -2.6 | -3.7 | . | -0.9 | . | . | .
Cc1cc(Nc2cccc(Cl)c2)nc(-c2ccccc2O)n1 | 0.8 | 3.1 | . | 6.1 | . | . | .
O=C(NCC1CCCO1)c1c[nH]c2ccccc2c1=O (stereo not drawn) | . | . | 8.1 | . | . | -63.8 | .
COC(=O)C1C(c2ccccc2)C(C(=O)OCc2ccco2)C1c1ccccc1 (stereo not drawn) | . | 17.6 | 7.8 | 1.7 | 8.5* | 67.7* | i
CCC(C)NC(=O)c1cc2n(n1)C(C(F)(F)F)CC(c1ccco1)N2 (stereo not drawn) | . | . | 9.7 | . | . | 4.1 | .
Cc1cccc(Cn2c(=O)n(Cc3ccco3)c(=O)c3ccccc32)c1 | 0.6 | 6.7 | 13.2 | -7.0 | 1.6 | 76.1* | i
O=C(C1CC(c2ccc(Cl)c(Cl)c2)=NO1)N1CCOCC1 (stereo not drawn) | . | . | 7.8 | . | . | -60.0 | .
CCOc1cc(/C=C2\C(=O)ON=C2c2ccccc2)ccc1OC | -1.1 | 22.1 | . | 1.3 | . | . | .
Fc1ccc(Nc2nc(-c3ccncc3)nc3ccccc23)cc1 | 3.2 | 18.6 | 10.7 | 17.4 | 1.1 | 9.2 | .
O=C(Nc1cccc(Cl)c1N1CCCC1)c1ccc(Br)o1 | -0.6 | 2.3 | 6.3 | 4.2 | 2.1 | 69.1* | +
Cc1nonc1CC(=O)NC1(c2ccc3c(c2)OCO3)CCCC1 | . | . | 8.8 | . | . | -38.1 | .
CCc1nn(CC(=O)NCCc2cnc[nH]2)c(=O)c2cc3sc(C)cc3n12 | . | . | . | . | . | 2.9 | .
COc1ccc2cc(CN(CCCN(C)C)C(=O)Nc3ccc(F)cc3)c(=O)[nH]c2c1 | . | . | 11.3 | . | . | -64.7 | .
